High-throughput results (PubChem)
TrxR1 substrate = qHTS Assay for Substrates of Mammalian Selenoprotein Thioredoxin Reductase 1 (TrxR1): qHTS; Thioredoxin reductase 1, cytoplasmic (Rattus norvegicus), O89049; purified TrxR1 substrate turnover, NADPH consumption readout; Potency, µM (series often up to 114 µM); 0.01% of 390,000 active; AID 588456, 2011; note: nearly all actives have a fitted effect of over 50% in size
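Rat TrxR1, dispensed at 90 nM, was prereduced with 400 uM NADPH (final) for 5 min at ~22 deg C, then incubated with compound 15 min before 400 uM selenite. A first-read NADPH fluorescence drop versus no-compound background flagged substrates.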
Nrf2 block = Nrf2 qHTS screen for inhibitors; A549 ARE-Fluc reporter, luciferase luminescence, 18-24 h; Potency, µM (doses to about 46 µM), actives largely listed as inhibitors; 2.1% of 360,000 active; note: nearly all actives have a fitted effect of over 60% in size
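Nrf2 function is reported as luminescence of an ARE-controlled luciferase in A549 cells. Compounds were tested at several concentrations, and a CellTiter-Fluor read on the same wells flagged cytotoxicity.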
Mito fusion act = qHTS Assay for Small Molecule Inhibitors of Mitochondrial Division or Activators of Mitochondrial Fusion; S. cerevisiae fusion-defective mutant growth rescue, CellTiterGlo 48 h; Potency, µM (top dose mostly 46.1 µM), actives largely listed as activators; 0.23% of 320,000 active; AID 485298, 2010; note: nearly all actives have a fitted effect of over 45% in size
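S. cerevisiae fusion-defective temperature-sensitive mutants (e.g. fzo1-1, mgm1-5) grown 48 h at 37C in YPEG (ethanol/glycerol non-fermentable) medium with 23 nl compound per well; growth rescue read as CellTiterGlo luminescence.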
mIDH1 inhibitor = qHTS for Inhibitors of mutant isocitrate dehydrogenase 1 (IDH1): qHTS; IDH1-R132H enzyme, NADPH consumption, diaphorase/resazurin fluorescence; 0.093% of 390,000 active; Potency, µM (titrated, usually from 76.6 µM), most hits filed as inhibitors; Isocitrate dehydrogenase [NADP] cytoplasmic (Homo sapiens), O75874; note: nearly all actives have a fitted effect of over 65% in size
Target sequence (O75874 whole entry R132H, stated change not applied): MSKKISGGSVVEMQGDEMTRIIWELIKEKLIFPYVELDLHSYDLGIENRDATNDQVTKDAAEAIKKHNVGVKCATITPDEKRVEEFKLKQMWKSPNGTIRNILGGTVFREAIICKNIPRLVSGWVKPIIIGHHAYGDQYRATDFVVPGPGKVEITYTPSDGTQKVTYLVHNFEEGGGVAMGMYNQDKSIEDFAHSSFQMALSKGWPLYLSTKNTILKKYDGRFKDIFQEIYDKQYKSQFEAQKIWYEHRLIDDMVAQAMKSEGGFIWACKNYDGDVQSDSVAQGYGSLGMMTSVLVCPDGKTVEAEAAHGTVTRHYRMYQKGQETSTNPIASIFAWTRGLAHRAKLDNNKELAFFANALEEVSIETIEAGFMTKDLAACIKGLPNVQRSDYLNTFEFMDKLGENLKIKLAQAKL
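IDH1-R132H (0.5 ug/mL dispensed) in pH 7.5 Tris buffer was preincubated 30 min with compound, then given a substrate mix of 0.016 mM NADPH and 2 mM alpha-KG for 80 min at room temperature; remaining NADPH was read by diaphorase/resazurin fluorescence.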
rTrxR1 inhibitor = qHTS Assay for Inhibitors of Mammalian Selenoprotein Thioredoxin Reductase 1 (TrxR1): qHTS; Thioredoxin reductase 1, cytoplasmic (Rattus norvegicus), O89049; recombinant rTrxR1, NADPH fluorescence consumption, selenite substrate; Potency, µM (doses to about 114 µM), hits mostly inhibitors; 1% of 390,000 active; AID 588453, 2011; note: nearly all actives have a fitted effect of over 65% in size
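Rat TrxR1 (90 nM in the dispensed reagent) was pre-reduced with 400 uM NADPH for 5 min at room temperature, then incubated with compound for 15 min. After 400 uM selenite was added, NADPH fluorescence (Ex 340/Em 450 nm) was followed for 8 min.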
A549 tox = Nrf2 qHTS screen for inhibitors: counterscreen for cytotoxicity | A549 ARE-Fluc cells, CellTiter-Fluor viability, 18-24 h | Potency, µM (highest dose often 46 µM), hits mostly inhibitors | 0.16% of 390,000 active | AID 504648, 2011
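A549 ARE_Fluc cells in 5% FBS OPTI-MEM were exposed to compounds in concentration-response for 18-24 h at 37 deg C. Viability was read by CellTiter-Fluor fluorescence (Ex 405/Em 525) after 30 min, before the luciferase read.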
A number is an active result; – = inactive; ? = inconclusive; · = not tested or not shown; [ ] = remark or other dose. In the library only some 3.1% were active in any assay of this set; here they are far more common. Calls come from the whole dose curve; as a rule, active = well fitted curve in the direction sought with a large enough effect; inconclusive = small, poorly fitted or top-dose-only effect, or another doubt; inactive = no such curve, though single readings can be large; an effect the other way counts as inactive or inconclusive.

SMILES | TrxR1 substrate | Nrf2 block | Mito fusion act | mIDH1 inhibitor | rTrxR1 inhibitor | A549 tox
CCc1ccc(-n2nnc(-c3nsc(NC(=O)c4ccccc4Cl)n3)c2C)cc1 | – | 18µM | · | – | – | –
CC1=C(C(N)=O)C(c2cccs2)n2nc(-c3cccc(Cl)c3)nc2N1 (stereo not drawn) | – | 13µM | – | – | – | –
COc1ccc(OC)c([C@@H]2Nc3ccc(C(=O)O)cc3[C@@H]3C=CC[C@@H]32)c1 | – | · | · | – | – | –
Cn1c(-c2ccc3ccccc3n2)[n+](C)c2ccccc21 | – | ? | – | – | – | –
COc1ccc(C(C#N)N2CCC(c3ccccc3)=N2)cc1 (stereo not drawn) | – | ? | – | – | 15.8µM | –
N=C(N)SCc1ncccc1O | – | – | – | – | 32µM | –
COc1ccc(CCCc2nnc(SCC(=O)Nc3cccc(F)c3C)o2)cc1 | – | – | · | – | – | –
C=CCn1c(SCc2csc(C)n2)nc2sc3c(c2c1=O)CCCC3 | – | 25.9µM | – | – | – | –
Cc1cc(C)cc(NS(=O)(=O)c2ccc3[nH]cc(C(=O)NCc4ccccc4Cl)c(=O)c3c2)c1 | – | · | · | – | – | –
Cc1ccc(S(=O)(=O)N2CCN(c3nc(-c4cccs4)nc4ncccc34)CC2)cc1 | – | 12µM | · | · | – | –
O=C(/C=C/c1ccco1)NC(=S)Nc1ccc(C(=O)O)cc1 | – | ? | – | – | 39.8µM | –
Cc1ccc(-n2nnnc2C2CCN(S(=O)(=O)c3ccc(OC(F)(F)F)cc3)CC2)cc1 | – | – | · | – | – | –
CCn1ccc2c(OCC(=O)Nc3ccccc3C(F)(F)F)cccc2c1=O | – | · | · | – | – | –
Cc1ccc2nc(-c3ccccc3)cn2c1 | – | 6.5µM | – | – | – | –
CCOC(=O)CN1C(=O)S/C(=C/c2ccc(N3CCCCC3)o2)C1=O | – | – | – | – | 50µM | –
CC(C)Cn1cc(NC(=O)N2CCN(c3cccc(Cl)c3)CC2)c2ccccc2c1=O | – | – | · | – | – | –
COc1ccc2c(c1)c1nc3ccccc3nc1n2CC(=O)OC(C)C | – | 4.6µM | – | – | – | –
O=C(OCc1c(-c2ccccc2)ncc2ccccc12)c1cccs1 | – | 16µM | · | – | – | ?
COc1cccc(C2C(C(=O)Nc3ccccc3)=C(C)Nc3nc(-c4ccccc4)nn32)c1OC (stereo not drawn) | – | 18µM | · | – | – | –
CC(C)Cc1ccc(CN2CCCC(NC(=O)c3ccnn3C)C2)cc1 (stereo not drawn) | – | 13µM | – | – | – | –
Cc1nc2nncn2c(N2CCN(c3ccccc3)CC2)c1C | – | – | · | · | – | –
CCCCCc1ccc(OCCC[n+]2ccccc2)c(CCCCC)c1 | – | 13µM | – | – | – | ?
Cc1ccc(CNC(=O)CSc2c3c(nc4cc(Cl)ccc24)CCCC3)o1 | – | ? | – | – | 14µM | –
CCc1ccccc1N(CC)C(=O)c1c(C)oc2ncn(C)c(=O)c12 | – | – | · | – | – | –
O=C(/C=C/c1ccco1)N(Cc1ccccc1F)C1CCS(=O)(=O)C1 (stereo not drawn) | – | – | – | – | 28µM | –
SMILES | TrxR1 substrate | Nrf2 block | Mito fusion act | mIDH1 inhibitor | rTrxR1 inhibitor | A549 tox
Cc1ccc2nc(NCc3ccccc3)c(C=NCc3ccccc3)c(=O)n2c1 | – | ? | 7.9µM | – | – | –
Cc1ccc(C(=O)Nc2ccc3c(c2)N(C)C(=O)c2ccccc2S3)cc1F | – | · | · | – | – | ?
CC(=O)c1c(C)[nH]c(C(=O)Nc2cc(S(=O)(=O)N3CCCCC3)ccc2C)c1C | – | ? | – | – | – | –
CCn1c(CNc2ccc(Cl)cc2)nnc1SCc1ccc(C)cc1 | – | – | ? | – | – | –
O=C(Nc1ccc(F)cc1F)N1CCCN(c2ccc([N+](=O)[O-])cn2)CC1 | – | ? | – | – | – | –
CCn1c(C)nc2cc(-c3nc4n(n3)Cc3ccccc3-4)ccc21 | – | 2.3µM | – | – | – | –
COc1ccc(Cn2c(C(=O)O)c(CNCC(C)c3ccccc3)c3ccc(OC)cc32)cc1 (stereo not drawn) | – | – | · | – | – | ?
Oc1ccccc1C1C=C(c2ccc3c(c2)OCO3)NC(c2cccc(F)c2)N1 (stereo not drawn) | – | – | · | · | – | –
CCN(CC(=O)Nc1ccc(OC)cc1)C(=O)c1cccc(S(=O)(=O)N2CCN(c3ccccc3)CC2)c1 | · | · | · | – | · | ·
O=[N+]([O-])c1ccc(-c2nc(C(Cl)Cl)c3ccccc3n2)cc1 | – | 14.6µM | – | – | – | ?
O=C(CCCN1C(=O)/C(=C\c2ccco2)SC1=S)Nc1ccc(O)cc1C(=O)O | – | – | – | – | 50µM | ?
OC(c1ccccc1)C1CN(Cc2ccccc2)CCC1(O)c1ccccc1 (stereo not drawn) | – | – | – | – | ? | –
N#Cc1nc(NC2CCCC2)c2ncn(-c3cc(F)cc(F)c3)c2n1 | · | – | · | · | · | –
COc1cccc(N2CCN(CC(=O)Nc3nnc(-c4ccccc4)s3)CC2)c1 | – | 12µM | – | – | – | –
O=C1C=C(c2ccccc2)CC(/C=C/c2ccccc2)C1 (stereo not drawn) | – | – | 16µM | – | – | –
CCCCCN1C(C(=O)c2ccccc2)=C(OC(=O)CC)c2ccccc2S1(=O)=O | – | 5.8µM | · | – | – | ?
CC(=O)Nc1ccc(N2CCOCC2)c(S(=O)(=O)Nc2ccccc2Cl)c1 | · | · | · | – | · | ·
O=c1c(Cl)c(Nc2cccc(Cl)c2)cnn1-c1nc2ccccc2s1 | – | ? | ? | – | ? | –
CN1C(=O)CSc2ccc(NC(=O)N3CCN(c4ccccn4)CC3)cc21 | – | ? | – | – | – | –
CCC(=O)N1N=C(c2ccc(C)cc2)CC1c1ccco1 (stereo not drawn) | – | – | – | – | – | –
CC(C)(C)c1ccc(C(=O)NCC(c2cccs2)S(=O)(=O)c2ccc(F)cc2)cc1 (stereo not drawn) | – | · | · | – | – | ?
Cc1cc(C)c2nc(NC(=O)C3CC(=O)N(Cc4ccco4)C3)sc2c1 (stereo not drawn) | – | ? | – | – | – | –
Cc1c(S(=O)(=O)c2ccccn2)c(N)n(Cc2cccc(Cl)c2)c1C | – | – | – | – | 20µM | –
COc1ccc(-c2nc(SCC(=O)NC(C)CCc3ccccc3)n[nH]2)cc1 (stereo not drawn) | – | · | · | – | – | –
